Laboratory results: the supplement of paper PMC9950053
Structures can show the parent of a compound that is named as a salt.

System: Danio rerio larvae (5 dpf)
Assay: excitability (activity period 17 minus period 16, 1-s interval sound) minus DMSO control (percentage points); higher = more acoustic excitability than DMSO larvae
Conditions: 10 µM; exposure time: 3 h pre-incubation + 3 h imaging
Description: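 Wild-type 5 dpf zebrafish larvae (n=48 per drug, 96-well plates, 28.5 °C) were exposed to Tocris FDA-approved library compounds at 10 µM (0.1% DMSO) for 3 h before and 3 h during imaging. Images were taken every 6 s during visual (moving coloured lines) and acoustic stimuli, and larvae were tracked with the DeepLabCut-based Z-LaP Tracker. Each behavioural measure is the treated-group mean minus the DMSO vehicle control mean (n=844), in percentage points. This mapping covers compounds with 4-character plate codes.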

Compound	excitability
CCN(C)C(=O)Oc1cccc([C@H](C)N(C)C)c1 [Rivastigmine tartrate]	3.52
O=c1[nH]c2ccccc2n1C1CCN(CCCC(c2ccc(F)cc2)c2ccc(F)cc2)CC1 [Pimozide]	-0.377
CC[C@@H](C(N)=O)N1CCCC1=O [Levetiracetam]	1.58
COc1cc2c(cc1OC)C1CC(=O)C(CC(C)C)CN1CC2 (stereo unspecified) [Tetrabenazine]	22.4
Cc1cccc([C@H](C)c2c[nH]cn2)c1C [Dexmedetomidine hydrochloride]	5.7
CC(O)(CS(=O)(=O)c1ccc(F)cc1)C(=O)Nc1ccc(C#N)c(C(F)(F)F)c1 (stereo unspecified) [Bicalutamide]	3.42
CC(C)C[C@H]1C(=O)N2CCC[C@H]2[C@]2(O)O[C@](NC(=O)[C@@H]3C=C4c5cccc6[nH]c(Br)c(c56)C[C@H]4N(C)C3)(C(C)C)C(=O)N12 [Bromocriptine mesylate]	18.2
CN1C[C@H](C(=O)N[C@]2(C)O[C@@]3(O)[C@@H]4CCCN4C(=O)[C@H](Cc4ccccc4)N3C2=O)C[C@@H]2c3cccc4[nH]cc(c34)C[C@H]21 [Dihydroergotamine mesylate]	0.33
N[C@@H]1C[C@H]1c1ccccc1 [Tranylcypromine hydrochloride]	3.55
C=CCN1C[C@H](C(=O)N(CCCN(C)C)C(=O)NCC)C[C@@H]2c3cccc4[nH]cc(c34)C[C@H]21 [Cabergoline]	12.4
C=C1C[C@@H]2[C@H](CC[C@]3(C)C(=O)CC[C@@H]23)[C@@]2(C)C=CC(=O)C=C12 [Exemestane]	11.9
